Bioassay records (PubChem BioAssay)
FLuc counter – inhibits or activates purified firefly luciferase, miR-21 counter-screen; purified FLuc, Km substrates, luminescence inhibition; Potency, µM (highest dose often 57.5 µM), for the others: top-dose activity change, negative = inhibition, usual class: inhibitors; actives 6.9% (n = 360,000); AID 588342;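 further: plate controls were vehicle for no effect and reference inhibitor for full effect; nearly all actives have a fitted effect of over 55% in size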
Target sequence (P08659 whole entry, looked up): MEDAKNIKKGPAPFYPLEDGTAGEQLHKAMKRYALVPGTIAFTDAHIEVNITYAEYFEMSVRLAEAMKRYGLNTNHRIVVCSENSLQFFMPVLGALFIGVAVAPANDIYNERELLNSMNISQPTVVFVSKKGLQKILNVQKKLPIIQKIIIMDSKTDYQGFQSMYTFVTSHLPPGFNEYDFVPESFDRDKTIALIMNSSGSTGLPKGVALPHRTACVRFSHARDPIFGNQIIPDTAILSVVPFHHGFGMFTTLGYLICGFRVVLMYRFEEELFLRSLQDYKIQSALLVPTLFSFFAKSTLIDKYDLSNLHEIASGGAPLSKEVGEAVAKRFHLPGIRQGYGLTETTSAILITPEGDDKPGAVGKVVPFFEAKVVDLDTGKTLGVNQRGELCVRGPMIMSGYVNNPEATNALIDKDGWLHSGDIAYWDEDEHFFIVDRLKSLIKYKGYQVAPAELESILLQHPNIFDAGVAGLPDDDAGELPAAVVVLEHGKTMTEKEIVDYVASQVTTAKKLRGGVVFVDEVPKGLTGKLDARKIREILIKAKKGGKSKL
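Biochemical qHTS of compounds, final roughly 60 µM downward over six points, against 10 nM purified firefly luciferase using Km concentrations of substrates (10 uM D-luciferin, 10 uM ATP) in Tris acetate pH 7.5 buffer; luminescence output.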
NPC1 prom act – NPC1 promoter activation; Huh7 NPC1 promoter luciferase reporter, 24 h; Potency, µM (top dose mostly 9.22 µM), inactives show at the highest dose activation, hits mostly activators; AID 485313; actives 2.4% (n = 320,000); further: % of control where 0% means no effect; nearly all actives have a fitted effect of over 60% in size
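In 1536-well qHTS, Huh7 cells harboring an NPC1 promoter–luciferase construct received compound for 24 h; activation was quantified by luminescence following luciferase reagent addition.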
Rab9 prom act – activators of Rab9 promoter; Huh7 Rab9 promoter-luciferase reporter, luminescence, 24 h; Potency, µM (doses to about 9.22 µM), for the others: at the top dose activation, negative = inhibition, actives largely listed as activators; actives 2.8% (n = 320,000); AID 485297; further: % of control where 0% means no effect; nearly all actives have a fitted effect of over 60% in size
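Using Huh7 cells stably transfected with Rab9 promoter–luciferase, compounds were incubated 24 h at 37 °C, 5% CO2; luciferase luminescence was read 10 min after reagent addition.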
ELG1 genotoxic – induces genotoxicity in HEK293T cells with luciferase-tagged ELG1; HEK293T ELG1-luciferase reporter, luminescence, 16 h; Potency, µM (highest dose often 46 µM), inactives show at the top dose activity change, positive = activation, usual class: activators; actives 1.3% (n = 330,000); further: % of control where 0% means no effect; nearly all actives have a fitted effect of over 60% in size
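Genotoxicity was scored as increased ELG1-luciferase reporter signal, measured by ONE-Glo luminescence (30 min, room temperature). Compound or vehicle exposure of the HEK293T reporter cells lasted 16 hr at 37°C.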
SMN2 splice up – SMN2 splice variant enhancement. HEK293 SMN2-luciferase splicing reporter, luminescence, 30-36 h. Potency, µM (doses to about 46.1 µM), for the others: top-dose activity change, positive = activation, actives largely listed as activators. actives 2.8% (n = 210,000). AID 1458; further: % of control where 0% means no effect; nearly all actives have a fitted effect of over 55% in size
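qHTS luciferase splicing reporter: luminescence rises when SMN2 exon 7 is included in transfected HEK293 cells. Compound exposure lasted 30-36 h at 37C, with 4.5 mM final sodium butyrate as control, followed by a ONE-Glo read.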
Luc counter – counter-screen: inhibitors of Kinase-Glo firefly luciferase; Q27757; Kinase-Glo luciferase, ATP luminescence, 8 min; Potency, µM (highest dose often 38.3 µM), inactives show top-dose activity change, negative = inhibition, usual class: inhibitors; actives 0.28% (n = 200,000); further: on the % scale 0 is the no-effect control and ±100 the full control effect; nearly all actives have a fitted effect of over 60% in size
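Luminescence was the read-out, taken after 8-minute incubation at ambient temperature. Luciferase turned over luciferin with 10 uM ATP in imidazole pH 7.2 buffer containing KCl, MgCl2, Tween 20 and BSA.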
* = called active by the depositor; ? = inconclusive; . = no result shown; [ ] = another dose, or the depositor's remark. Sampled rows, rich in hits. Any-hit rate of the full collection: about 7.3%. The call rests on the fitted dose curve; in most records, active means well fitted curve in the direction sought with a large enough effect; inconclusive means small, poorly fitted or top-dose-only effect, or another doubt; inactive means no such curve, though single readings can be large; an effect the other way counts as inactive or inconclusive. Potency means the concentration at half of the fitted maximal effect.

SMILES	FLuc counter	NPC1 prom act	Rab9 prom act	ELG1 genotoxic	SMN2 splice up	Luc counter
CCOC(=O)N1CCN(C(=O)Nc2ccc3nc(-c4ccccn4)c(-c4ccccn4)nc3c2)CC1	4%	-1%	3%	-1%	-14%	1%
S=C(Nc1ccc(Cl)cc1Cl)N1CCCCC1	?	18%	5%	11%	30%	4%
CN(C)C(=O)COC(=O)c1ccccc1Nc1ccc(SC(F)F)cc1	27µM*	?	?	?	13µM*	-13%
COc1ccc(OCC(=O)N/N=C2\CCCc3ccccc32)cc1	19µM*	8%	6%	1%	.	.
Cc1ccc(S(=O)(=O)Oc2ccccc2/C=C2\SC(=O)NC2=O)cc1	?	-4%	-2%	-9%	-24%	2%
O=C(N/N=C/c1ccc(-c2ccccc2C(=O)O)o1)c1cccs1	13µM*	15%	3%	4%	6%	-11%
COc1ccccc1NC(=O)c1sc2nc3n(c(=O)c2c1C)CCC3	3%	-3%	10%	-1%	.	.
O=C(NC(Cc1ccccc1)c1ccc2c(c1)OCCCO2)c1ccccc1 (stereo not drawn)	1%	1%	-1%	1%	4%	-1%
O=C(O)c1cccc(NC(=O)c2ccccc2NC(=O)c2cccc([N+](=O)[O-])c2)c1	?	0%	2%	-1%	.	.
CCn1nc(C)c(/C=N/NC(=O)CSc2ccccn2)c1C	?	26%	?	?	.	.
COc1ccccc1-c1cc2nc(C)cc(C)n2n1	15µM*	27%	18%	?	.	.
COc1ccc(/C=N/N=C(\N)c2nonc2N)cc1	2.1µM*	0.63µM*	0.4µM*	0.73µM*	4.5µM*	10µM*
CCN1CCN(c2csc3ccc(Cl)cc3c2=O)CC1	15µM*	.	.	.	.	.
CC(C)Oc1ccccc1C1Nc2ccccc2C(=O)N1c1ccc2c(c1)OCCO2 (stereo not drawn)	13µM*	0.79µM*	1.1µM*	?	7.9µM*	-3%
COc1ccc(NC(=O)/C=C/c2ccc(OC)c(OC)c2)cn1	?	-3%	-6%	-8%	.	-3%
CC(C)C/C=C1\CCc2c([nH]c3ccccc23)C1=O	?	29%	2.8µM*	?	.	0%
O=C(c1cc2ccccc2c(=O)o1)N1CCCC1	0%	-1%	-3%	1%	-2%	9%
N#CCSc1ccccc1NC(=O)COC(=O)CCN1C(=O)C2CC=CCC2C1=O (stereo not drawn)	-18%	3%	0%	-3%	.	.
Cc1csc(NC(=O)c2ccccc2[N+](=O)[O-])n1	2%	-1%	4%	4%	-5%	-2%
CCN(CC)S(=O)(=O)c1cc(NC(=O)C2Cc3ccccc3C(=O)O2)ccc1C (stereo not drawn)	17µM*	?	?	0%	.	.
CCOC(=O)NCC(C)(C)CNC(=O)OCC	-1%	-2%	-3%	-1%	.	1%
Fc1ccccc1-c1nc(-c2ccc(Br)o2)no1	0.85µM*	0.5µM*	?	?	.	.
CCOc1cccc(/C=N/N2C(C)CCCC2C)c1O (stereo not drawn)	17µM*	-1%	4%	7%	.	.
COc1cc(NC(=O)C2CCCCC2)c(OC)cc1NC(=O)c1ccco1	1%	1%	?	-1%	20%	2%
O=c1c(=Nc2ccccc2O)c(=O)c2ccccc12	-19%	?	3.5µM*	?	11µM*	-2%
O=C(CNC(=O)C1CCCCC1)Nc1ccc(Cl)cc1	-5%	15%	3%	?	11µM*	4%
